Laboratory results taken from the supplement of paper PMC7411640.
Counter-ions that a name gives are not always drawn.

Tested on: MDA-MB-468
Assay: phospho-S6 immunofluorescence (DAPI-normalised), per-plate z-score; higher = higher phospho-S6 signal (less pathway suppression)
Settings: 24 h
Description: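 GPCR-targeted compound library (MedChemExpress HY-L006) tested on MDA-MB-468 PTEN-null TNBC cells in 384-well plates at 0.1, 1 or 10 uM, combined with vehicle, GDC0941 450 nM or lapatinib 1 uM, for 24 h. Phospho-S6 (S240/244) immunofluorescence normalised to DAPI and expressed as a per-plate z-score; values are the mean of biological triplicates.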

Row | Compound | phospho-S6 immunofluorescence (z-score) (co-treatment: GDC0941 450 nM) | phospho-S6 immunofluorescence (z-score) (co-treatment: lapatinib 1 uM) | phospho-S6 immunofluorescence (z-score) (co-treatment: vehicle)
1 | CS(=O)(=O)c1cc(F)cc2c3c(n(Cc4ccc(Cl)cc4)c12)[C@@H](CC(=O)O)CC3 [Laropiprant] (compound 10 µM) | 0.48 | 0.81 | 0.75
2 | O=C(O)COCCN1CCN(C(c2ccccc2)c2ccc(Cl)cc2)CC1 (configuration not stated) [Cetirizine (dihydrochloride)] (compound 10 µM) | -0.15 | 0.74 | 0.52
3 | CN(C)N(C)C(=O)[C@@]1(Cc2ccccc2)CCCN(C(=O)[C@@H](Cc2c[nH]c3ccccc23)NC(=O)C(C)(C)N)C1 [Anamorelin] (compound 10 µM) | -0.16 | -2.31 | 0.4
4 | Cc1ccccc1N1CCN(CCc2nnc3n2CCCC3)CC1 [Dapiprazole (hydrochloride)] (compound 10 µM) | 0.31 | -0.49 | -0.32
5 | Cc1ccc2c(c1CCC(=O)O)CC[C@@H](NS(=O)(=O)c1ccc(Cl)cc1)C2 [Terutroban] (compound 10 µM) | -0.9 | 0.55 | -0.1
6 | COc1cc(/C=C/C(=O)NCCn2c(C(F)(F)F)cc3ccccc32)cc(OC)c1OC (compound 10 µM) | -3.69 | -6.85 | -8.39
7 | CCOc1nc2cccc(C(=O)O)c2n1Cc1ccc(-c2ccccc2-c2nnn[nH]2)cc1 [Candesartan] (compound 10 µM) | 1 | 0.32 | 0.19
8 | Cc1ccc(C)c(OCCn2cc(C(=O)O)c3ccccc32)c1 (compound 10 µM) | 0.61 | -0.34 | -0.21
9 | CCN(CC)CCOC(=O)[C@@H](Cc1cccc2ccccc12)C[C@@H]1CCCO1 [Naftidrofuryl (oxalate)] (compound 10 µM) | -1.27 | -0.87 | -1.37
10 | CC1(C)CN2C(CSC(=NC3CCCCC3)NC3CCCCC3)=CSC2=N1 [IT1t (dihydrochloride)] (compound 10 µM) | -2.08 | -0.41 | -1.11
11 | c1cc(CN2CCCNCCNCCCNCC2)ccc1CN1CCCNCCNCCCNCC1 [Plerixafor] (compound 10 µM) | -0.31 | 0.01 | 0.2
12 | CCCN(CCc1cccs1)[C@H]1CCc2c(O)cccc2C1 [Rotigotine (Hydrochloride)] (compound 10 µM) | -0.16 | 0.3 | -0.63
13 | CC1(C)C(=O)N(CCN2CCC(C(=O)c3ccc(F)cc3)CC2)c2ccccc21 (compound 10 µM) | -0.29 | -0.77 | 0.28
14 | CCC(=O)OCC(=O)[C@@]1(OC(=O)CC)[C@@H](C)C[C@H]2[C@@H]3CCC4=CC(=O)C=C[C@]4(C)[C@@]3(Cl)[C@@H](O)C[C@@]21C [Beclometasone dipropionate] (compound 10 µM) | 0.45 | 0.54 | 0.15
15 | N[C@@H](COP(=O)(O)O)C(=O)O [O-Phospho-L-serine] (compound 10 µM) | 0.23 | 0.05 | -0.66
16 | COc1ccccc1N1CCN(CCN(C(=O)C2CCCCC2)c2ccccn2)CC1 (compound 10 µM) | -0.49 | 0.26 | -0.79
17 | CC[C@H](C)[C@@H]1NC(=O)[C@H](Cc2ccc(O)cc2)NC(=O)[C@@H](N)CSSC[C@@H](C(=O)N2CCC[C@H]2C(=O)N[C@@H](CC(C)C)C(=O)NCC(N)=O)NC(=O)[C@H](CC(N)=O)NC(=O)[C@H](CCC(N)=O)NC1=O [Oxytocin (acetate)] (compound 10 µM) | -0.77 | -0.07 | -0.87
18 | C=CCc1ccccc1OCC(O)CNC(C)C (configuration not stated) [Alprenolol (hydrochloride)] (compound 10 µM) | 0.45 | -0.09 | 1.12
19 | CCC1(c2c[nH]cn2)Cc2ccccc2C1 [Atipamezole] (compound 10 µM) | 0.08 | -0.83 | 0.81
20 | CC[C@H](C)[C@@H]1NC(=O)[C@H](Cc2ccc(OC)cc2)NC(=O)CCCSC[C@@H](C(=O)N2CCC[C@H]2C(=O)N[C@@H](CC(C)C)C(=O)NCC(N)=O)NC(=O)[C@H](CC(N)=O)NC(=O)[C@H](CCC(N)=O)NC1=O [Carbetocin] (compound 10 µM) | 0.31 | -0.07 | 0.3
21 | CC(=O)Oc1cc2c(s1)CCN(C(C(=O)C1CC1)c1ccccc1F)C2 (configuration not stated) [Prasugrel] (compound 10 µM) | -1.29 | 1.92 | -0.48
22 | Nc1nc(CC(=O)Nc2ccc(CCNC[C@H](O)c3ccccc3)cc2)cs1 [Mirabegron] (compound 10 µM) | 0.91 | 1.75 | 0.56
23 | N[C@@H](CCC(=O)O)C(=O)[O-].[Na+] [L-Glutamic acid monosodium salt] (compound 10 µM) | 0.12 | -0.6 | -0.39
24 | CN1CCN2c3c(cccc31)[C@@H]1CN(CCCC(=O)c3ccc(F)cc3)CC[C@@H]12 [lumateperone (Tosylate)] (compound 10 µM) | -3.44 | -3.22 | -5.62
